The campaign covered roughly 39,000 compounds. About 3,300 (8.5%) were called active. For the sample, actives were picked, then their nearest neighbours and some compounds at random.

The test system of the experiment is HepG2. Description: cytotoxicity call (relative viability < 0.9). The settings on record: 10 µM.
In the case of `C[C@@H]1CN([C@H](C)CO)C(=O)Cc2cc(NC(=O)Nc3ccc4c(c3)OCO4)ccc2O[C@H]1CN(C)S(=O)(=O)c1cn(C)cn1`, the cytotoxicity call is “inactive”.

As to `C[C@H](CO)N1C[C@H](C)[C@@H](CN(C)Cc2ccc(C(F)(F)F)cc2)OCCCC[C@H](C)Oc2ccc(NS(=O)(=O)c3cccs3)cc2C1=O`, the cytotoxicity call was “inactive”.

Regarding `NC(=O)CCN1CCn2c1nc1ccccc12`, the cytotoxicity call was “inactive”.

In the case of `COc1ccc(S(=O)(=O)Nc2ccc3c(c2)C(=O)N([C@H](C)CO)C[C@H](C)[C@@H](CN(C)C(=O)Nc2cccc4ccccc24)O3)cc1`, the cytotoxicity call is “inactive”.

Consider `Cc1ccc(S[C@]2(C(=O)NCCCN(C)C)CC(=O)N(Cc3cc(C(F)(F)F)cc(C(F)(F)F)c3)[C@@H]2c2ccc(CO)cc2)cc1`, for which the cytotoxicity call is “inactive”.

As for `C[C@H]1CN([C@@H](C)CO)C(=O)c2c(c3ccccc3n2C)-c2ccccc2CO[C@@H]1CN(C)S(C)(=O)=O`, the cytotoxicity call is “inactive”.

On to `C[C@H](CO)N1C[C@H](C)[C@@H](CN(C)Cc2ccccc2)Oc2ccc(NC(=O)CCCN(C)C)cc2C1=O`, for which the cytotoxicity call was “inactive”.

As to `O=[N+]([O-])c1ccc(/C=C/CN(C/C=C/c2ccc([N+](=O)[O-])cc2)CCCCNS(=O)(=O)c2cccc3cnccc23)cc1`, the cytotoxicity call was “inactive”.

In the case of `Cc1noc(C)c1S(=O)(=O)N(C)C[C@@H]1Oc2ccc(NS(=O)(=O)c3ccccc3)cc2C(=O)N([C@@H](C)CO)C[C@@H]1C`, the cytotoxicity call is “inactive”.

As to `Cc1ccc(S(=O)(=O)N(C)C[C@H]2OCCCC[C@@H](C)Oc3ccc(NC(=O)C4CCCCC4)cc3C(=O)N([C@H](C)CO)C[C@H]2C)cc1`, the cytotoxicity call was “inactive”.

With `C[C@@H]1CN([C@H](C)CO)S(=O)(=O)c2ccc(-c3cccc(F)c3)cc2O[C@@H]1CN(C)S(C)(=O)=O`, the cytotoxicity call is “inactive”.

Regarding `C[C@H](CO)N1C[C@H](C)[C@@H](CN(C)CC2CCCCC2)Oc2c(NC(=O)Nc3ccccc3)cccc2C1=O`, the cytotoxicity call is “inactive”.

As to `C=CCOC(=O)[C@@H]1[C@H]2C(=O)O[C@H](c3ccccc3)[C@H](c3ccccc3)N2[C@H](c2ccc(OCCOC(=O)[C@H]3C[C@H]4C(=O)N[C@@H](CCCCNC(C)=O)C(=O)N4[C@H]3c3cccc(OCCO)c3)cc2)[C@@]12C(=O)Nc1ccc(I)cc12`, the cytotoxicity call was “inactive”.

Consider `NCc1ccccc1-c1ccco1`, for which the cytotoxicity call is “inactive”.

In the case of `Cc1ccc2nc(CN)[nH]c2c1`, the cytotoxicity call was “inactive”.

As to `CN(C)CCCOc1nn(Cc2ccccc2)c2ccccc12.Cl`, the cytotoxicity call is “active”.

Take `C[C@@H]1CCCCO[C@@H](CN(C)C(=O)NC2CCCCC2)[C@@H](C)CN([C@@H](C)CO)C(=O)c2cc(NC(=O)Nc3ccc4c(c3)OCO4)ccc2O1`: the cytotoxicity call was “inactive”.

Consider `O=C(C[C@@H]1CC=CC[C@H](NC(=O)OCC2c3ccccc3-c3ccccc32)C(=O)O[C@H](c2ccccc2)CNC1=O)N[C@@H](CO)Cc1ccccc1`, for which the cytotoxicity call was “inactive”.

On to `COc1ccc(S(=O)(=O)N(C)C[C@@H]2Oc3ccc(NS(=O)(=O)c4c(C)noc4C)cc3C(=O)N([C@@H](C)CO)C[C@@H]2C)cc1`, for which the cytotoxicity call was “inactive”.

As to `C=CCC[C@@H](Cc1ccc(F)cc1)C(=O)OC[C@@H](NC(=O)[C@@H](CC=C)CC(=O)N(CCO)Cc1ccccc1)c1ccccc1`, the cytotoxicity call is “active”.

For `C[C@H]1CN([C@@H](C)CO)C(=O)Cc2cc(NC(=O)Cc3cn(C)c4ccccc34)ccc2O[C@@H]1CN(C)Cc1ccc(C(F)(F)F)cc1`, the cytotoxicity call was “active”.

With `C[C@@H]1CN([C@H](C)CO)C(=O)c2cc(NC(=O)Nc3ccc(C(F)(F)F)cc3)ccc2O[C@@H]1CN(C)C(=O)Nc1ccc(F)cc1`, the cytotoxicity call is “active”.

As for `COc1ccc(NC(=O)N(C)C[C@@H]2OCc3cnnn3CCCC(=O)N([C@H](C)CO)C[C@H]2C)c(OC)c1`, the cytotoxicity call was “inactive”.

For `CNC[C@H]1Oc2cc(C#CC(C)(C)O)ccc2S(=O)(=O)N([C@H](C)CO)C[C@@H]1C`, the cytotoxicity call is “inactive”.

Take `C[C@@H]1CN([C@@H](C)CO)C(=O)c2cccc(NC(=O)c3ccncc3)c2O[C@@H]1CN(C)Cc1ccc(-c2ccccc2)cc1`: the cytotoxicity call is “inactive”.

As to `C[C@@H]1CCCCO[C@H](CN(C)S(=O)(=O)c2ccccc2)[C@@H](C)CN([C@@H](C)CO)C(=O)c2cc(NS(C)(=O)=O)ccc2O1`, the cytotoxicity call is “inactive”.

In the case of `COc1ccc(C#Cc2cnc3c(c2)C(=O)N([C@H](C)CO)C[C@@H](C)[C@@H](CN(C)C(=O)CN(C)C)O3)cc1`, the cytotoxicity call is “inactive”.

As to `C[C@@H]1CN([C@H](C)CO)C(=O)CCCn2cc(nn2)CO[C@@H]1CN(C)C(=O)Nc1ccccc1C(F)(F)F`, the cytotoxicity call was “active”.

For the molecule `O=C(CCCCCCC(=O)Nc1ccccc1)NO`, the cytotoxicity call is “active”.

With `COc1ccc(NC(=O)Nc2ccc3c(c2)C(=O)N([C@H](C)CO)C[C@H](C)[C@@H](CN(C)Cc2ccc(C(=O)O)cc2)OCCCC[C@H](C)O3)cc1`, the cytotoxicity call is “inactive”.

Consider `CC(C)NC(=O)N(C)C[C@H]1OCCCC[C@H](C)Oc2ccc(NC(=O)Nc3ccc(F)cc3)cc2C(=O)N([C@H](C)CO)C[C@@H]1C`, for which the cytotoxicity call is “inactive”.

Turning to `C[C@H]1CCCCO[C@H](CN(C)Cc2ccc3c(c2)OCO3)[C@@H](C)CN([C@@H](C)CO)C(=O)c2cc(NS(=O)(=O)c3ccc(Cl)cc3)ccc2O1`, the cytotoxicity call is “inactive”.

On to `CCC[C@@H](N[C@H]1CCS(=O)(=O)C1)C(=O)O`, for which the cytotoxicity call is “inactive”.

Take `C[C@@H]1CCCCO[C@@H](CN(C)S(=O)(=O)c2ccc(Cl)cc2)[C@H](C)CN([C@@H](C)CO)C(=O)c2cc(NC(=O)Nc3ccc4c(c3)OCO4)ccc2O1`: the cytotoxicity call is “inactive”.

Regarding `COc1ccc(CN(C)C[C@@H]2Oc3ccc(NC(=O)CCCN(C)C)cc3C(=O)N([C@@H](C)CO)C[C@H]2C)cc1`, the cytotoxicity call was “inactive”.

Take `C[C@H]1CN([C@@H](C)CO)C(=O)c2cc(NC(=O)Nc3ccc(F)cc3)ccc2O[C@H]1CN(C)Cc1ccc(Cl)c(Cl)c1`: the cytotoxicity call is “inactive”.

For the molecule `C[C@H](CO)N1C[C@H](C)[C@H](CN(C)Cc2ccc(Oc3ccccc3)cc2)Oc2c(NC(=O)NC3CCCCC3)cccc2C1=O`, the cytotoxicity call was “active”.

`CCN1C(=O)S/C(=C\C(=O)O)C1=O`: the cytotoxicity call is “inactive”.

Consider `C[C@@H]1CCCCO[C@@H](CN(C)CC2CCCCC2)[C@H](C)CN([C@H](C)CO)C(=O)c2cc(NC(=O)Nc3ccc(C(F)(F)F)cc3)ccc2O1`, for which the cytotoxicity call is “active”.

As for `COc1ccc(CN(C)C[C@@H]2OCCCC[C@@H](C)Oc3ccc(NC(=O)Nc4ccc(F)cc4)cc3C(=O)N([C@H](C)CO)C[C@@H]2C)cc1`, the cytotoxicity call is “inactive”.

For the molecule `C[C@@H]1CN([C@H](C)CO)C(=O)c2cccc(NC(=O)Nc3ccc4c(c3)OCO4)c2O[C@H]1CN(C)Cc1ccc(Cl)c(Cl)c1`, the cytotoxicity call is “inactive”.

For the molecule `C[C@@H]1CN([C@H](C)CO)C(=O)c2cc(NC(=O)NC3CCCCC3)ccc2O[C@H]1CN(C)C(=O)Nc1ccc(C(F)(F)F)cc1`, the cytotoxicity call is “inactive”.

`C[C@@H]1CCCCO[C@@H](CN(C)Cc2ccc(C(F)(F)F)cc2)[C@@H](C)CN([C@@H](C)CO)C(=O)c2cc(NC(=O)Nc3ccc(F)cc3)ccc2O1`: the cytotoxicity call was “inactive”.

As for `CCc1nn(C)c2c(=O)c(=O)c2n(C)[nH]1`, the cytotoxicity call is “inactive”.

`C[C@H](C(=O)N(C)C[C@H]1OCc2ccccc2-c2c(n(C)c3ccccc23)C(=O)N([C@@H](C)CO)C[C@H]1C)c1ccccc1`: the cytotoxicity call is “inactive”.

In the case of `C[C@H](CO)N1C[C@H](C)[C@H](CN(C)Cc2ccc(Oc3ccccc3)cc2)Oc2c(NC(=O)Nc3cccc4ccccc34)cccc2C1=O`, the cytotoxicity call was “inactive”.

Take `C[C@@H]1CN([C@@H](C)CO)C(=O)Cc2cc(NC(=O)CCCCCC(=O)Nc3ccccc3N)ccc2O[C@@H]1CN(C)Cc1ccc(Oc2ccccc2)cc1`: the cytotoxicity call is “active”.

For `Cc1cc(=O)nc2[nH][nH]c(=S)n12`, the cytotoxicity call was “inactive”.

Consider `C#CCN(O[C@@H](/C=C/[C@@H](O)Cc1ccccc1)C1CC1)[C@@H](Cc1ccc(-n2cc(COc3ccccc3/C=C(C)/C=C/C(=O)NO)nn2)cc1)C(=O)OC`, for which the cytotoxicity call was “inactive”.

Take `Cc1ccc(S(=O)(=O)N(C)C[C@H]2Oc3ccc(NC(=O)Nc4cccc5ccccc45)cc3CC(=O)N([C@@H](C)CO)C[C@H]2C)cc1`: the cytotoxicity call was “inactive”.

Consider `C[C@@H]1CN([C@H](C)CO)S(=O)(=O)c2ccc(C#Cc3cccc(F)c3)cc2O[C@H]1CN(C)S(=O)(=O)c1ccccc1F`, for which the cytotoxicity call was “inactive”.

Take `C[C@@H]1CN([C@H](C)CO)C(=O)c2cccc(NC(=O)CCCCCC(=O)Nc3ccccc3N)c2O[C@H]1CN(C)CC1CCCCC1`: the cytotoxicity call is “active”.

Take `O=C(O)CNC(=O)c1cc2ccccc2[nH]1`: the cytotoxicity call was “inactive”.

As for `C[C@@H]1CN([C@@H](C)CO)S(=O)(=O)c2ccc(C#CCC3CCCC3)cc2O[C@H]1CN(C)C(=O)c1cnccn1`, the cytotoxicity call was “inactive”.

Take `C[C@@H]1CN([C@@H](C)CO)C(=O)c2cc(NC(=O)Nc3cccc4ccccc34)ccc2O[C@@H]1CN(C)C(=O)Nc1ccccc1`: the cytotoxicity call is “inactive”.

Consider `CC(=O)N1[C@H](CNC(=O)CN2CCOCC2)[C@@H](c2ccccc2)[C@@H]1CO`, for which the cytotoxicity call was “inactive”.

Regarding `C=CCOC(=O)[C@@H]1[C@H]2C(=O)O[C@H](c3ccccc3)[C@H](c3ccccc3)N2[C@H](c2ccc(OCCOC(=O)NCCCCCC(=O)NO)cc2)[C@]12C(=O)Nc1ccccc12`, the cytotoxicity call was “inactive”.

For `C[C@@H]1CCCCO[C@H](CN(C)C(=O)CCCN(C)C)[C@H](C)CN([C@@H](C)CO)C(=O)c2cc(NC(=O)Nc3ccc(C(F)(F)F)cc3)ccc2O1`, the cytotoxicity call is “inactive”.

As for `C[C@@H]1CCCCO[C@H](CN(C)Cc2ccc(C(F)(F)F)cc2)[C@H](C)CN([C@H](C)CO)C(=O)c2cc(N(C)C)ccc2O1`, the cytotoxicity call was “active”.

For the molecule `Cc1ccc(S(=O)(=O)N(C)C[C@@H]2Oc3ccc(N(C)C)cc3CC(=O)N([C@H](C)CO)C[C@@H]2C)cc1`, the cytotoxicity call was “active”.

For `O=C(CCCCCCC(=O)Nc1ccccc1O)N/N=C/c1cc(Br)c(O)c(Br)c1`, the cytotoxicity call is “inactive”.

As for `C[C@@H]1CN([C@H](C)CO)C(=O)c2cccc(NC(=O)Nc3cccc4ccccc34)c2O[C@H]1CN(C)C(=O)Nc1ccc2c(c1)OCO2`, the cytotoxicity call is “inactive”.

On to `C[C@H]1CN([C@@H](C)CO)C(=O)Cc2cc(NC(=O)Nc3ccc4c(c3)OCO4)ccc2O[C@@H]1CN(C)Cc1ccc(Cl)c(Cl)c1`, for which the cytotoxicity call was “inactive”.

Regarding `CN1C(=O)c2cc(NC(=O)c3cccs3)ccc2OC[C@H]2O[C@H](CC(=O)NCCN3CCCCC3)CC[C@H]21`, the cytotoxicity call is “inactive”.

Consider `C[C@@H]1CN([C@H](C)CO)C(=O)c2cc(NS(=O)(=O)c3cn(C)cn3)ccc2O[C@@H]1CN(C)Cc1ccccc1`, for which the cytotoxicity call is “inactive”.

Consider `CN(C)c1ncnc2c1ncn2[C@H]1O[C@@H](CO)[C@@H](N)[C@@H]1O`, for which the cytotoxicity call was “active”.

For `COc1ccccc1NC(=O)N(C)C[C@@H]1Oc2cc(Br)ccc2S(=O)(=O)N([C@@H](C)CO)C[C@@H]1C`, the cytotoxicity call is “inactive”.

For the molecule `C[C@H]1CCCCO[C@H](CN(C)C(=O)Nc2cccc3ccccc23)[C@@H](C)CN([C@@H](C)CO)C(=O)c2cc(NC(=O)c3ccncc3)ccc2O1`, the cytotoxicity call is “inactive”.

Consider `CCCSc1ccc2nc(NC(=O)OC)[nH]c2c1`, for which the cytotoxicity call was “active”.

For `COCC#Cc1ccc2c(c1)O[C@H](CN(C)S(=O)(=O)c1cccc(OC)c1)[C@@H](C)CN([C@@H](C)CO)S2(=O)=O`, the cytotoxicity call was “inactive”.

Regarding `C[C@H]1CN([C@@H](C)CO)C(=O)c2cc(N(C)C)ccc2O[C@H]1CN(C)S(=O)(=O)c1ccc(Cl)cc1`, the cytotoxicity call is “inactive”.

Take `C[C@H]1CN([C@@H](C)CO)C(=O)c2cc(NC(=O)Nc3ccc(C(F)(F)F)cc3)ccc2O[C@H]1CN(C)S(=O)(=O)c1ccc(Cl)cc1`: the cytotoxicity call is “inactive”.

As to `Cc1csc2c(N3CCC(Cn4cc(C(C)(C)N)nn4)CC3)ncnc12`, the cytotoxicity call was “inactive”.

With `C[C@H]1CN([C@@H](C)CO)C(=O)c2cccc(NS(=O)(=O)c3ccccc3)c2O[C@H]1CN(C)Cc1ccc(-c2ccccc2)cc1`, the cytotoxicity call is “inactive”.

Source of the values: the antibiotic and cytotoxicity screens of Wong et al. (2023).
